Results: PubChem BioAssay (NCI)
The panel holds about 83,000 compounds, 20% with a hit somewhere; the sample as a whole holds those more often.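 Compound tested at a single concentration for 48 hours in 96-well plates; a percent growth value below 10 was scored as active.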 Active and inactive are the calls of the source.

Test system: MDA-MB-468 breast
Assay: NCI-60 one-dose screen, 48 h (100 = growth as untreated, 0 = no growth, -100 = all killed)
Settings: 10 µM unless noted

SMILES | growth
c1ccc(Cn2cc3c(c2)-c2oncc2CC3)cc1 | 47.2% (inactive)
COc1ccc(Cn2cc(COc3cc(/C=C/C(=O)c4cc(OC)c(OC)c(OC)c4)ccc3OC)nn2)cc1 | 49% (inactive)
Clc1ccc2c(NC3CCC(N4CCOCC4)CC3)ccnc2c1 (configuration not stated) | 9.58% (active)
O=C(NNc1nc2cc(F)ccc2n2c(CO)ccc12)c1cnccn1 | -14% (active)
O=C(CCC(=O)OC1CCCC1)OC1CCCC1 | 100% (inactive)
Cc1ccc(S(=O)(=O)NCC[C@@H]2C[C@H]2c2cc3ccccc3s2)cc1 | 83.7% (inactive)
COc1ccc(CCNC(=O)COc2cc3c(Nc4ccc(F)c(Cl)c4)ncnc3cc2OC)cc1OC | -10.1% (active)
